From PubChem BioAssay AID463173 (ICCB-Longwood Screening Facility, Harvard Medical School, 2010)
Hit rate of the full screen: of about 52,000 compounds, about 1,700 (3.3%) were called active. Shown is part of a subset that was picked to be rich in actives. Values without a mark were called inactive. Rule as the data show it: active = survival mostly below about 52% (no sharp cut-off); inactive = mostly above about 56%.

test system: Wild type; test: S. aureus survival, RN4220 and DeltatarO strains – OD600, teichoic acid synthesis inhibitors, primary screen (AID 463173); details: S. aureus RN4220 wild type/DeltatarO growth, OD600, 18 h, stronger effect = lower value, concentration not given here

Row | Structure (SMILES) | survival
1 | CCCCc1nn2c(=O)cc(COC(=O)Cc3ccccc3)nc2s1 | 84%
2 | O=C(COc1ccc(Br)cc1)Nc1ccc(Cl)cc1C(=O)c1ccccc1 | 72%
3 | O=C(Nc1ccc2c(c1)OCO2)c1cccn(Cc2cccc([N+](=O)[O-])c2)c1=O | 77%
4 | O=C1CN=C(c2ccccc2Cl)c2cc(Cl)ccc2N1Cc1cccc(Cl)c1 | 128%
5 | Cc1cccc(-n2nc(C)c3c2NC(=O)CSC3c2ccccc2Cl)c1 (stereo unspecified) | 64%
6 | CCCc1nc2ccccc2c(=O)n1-c1ccccc1 | 127%
7 | COc1cccc(-n2c(/C=C\c3ccc(Cl)cc3)nc3ccccc3c2=O)c1 | 48%
8 | Cc1c(C(c2ccc(Br)cc2)c2c(O)c3ccccc3oc2=O)c(=O)n(-c2ccccc2)n1C (stereo unspecified) | 69%
9 | COc1ccc(C(=O)Nc2ccc(Cl)cc2C(=O)c2ccccc2)c(OC)c1 | -2% (active)
10 | CCCCCn1c(=O)c(C(=O)Nc2ccccc2S(N)(=O)=O)c(O)c2ccccc21 | 0% (active)
11 | O=C(Nc1ccc(Br)cc1C(=O)c1ccccc1Cl)c1ccc(Br)cc1 | 136%
12 | COc1ccccc1NC(=O)N(Cc1ccc2c(c1)OCO2)C1CCN(Cc2ccccc2)CC1 | 78%
13 | Cc1ccc(CN2C(=O)c3ccccc3Sc3ccc(C(=O)N4CCC5(CC4)OCCO5)cc32)cc1 | 75%
14 | Cc1ccc2scc(N3CCN(C)CC3)c(=O)c2c1 | 136%
15 | Cn1cc(C=C(C#N)C#N)c2ccccc21 | 114%
16 | CCC(N)C(=O)c1ccc(Cl)cc1 (stereo unspecified) | 105%

Row | Structure (SMILES) | survival
17 | Nc1c(C(=O)Nc2ccc(F)c(Cl)c2)sc2nc3c(cc12)N1CCC3CC1 | 105%
18 | C1CNC2NCCNC2N1 (stereo unspecified) | 125%
19 | Cc1cc(-n2c(/C=C/c3ccc(Br)s3)nc3ccccc3c2=O)ccc1Br | 66%
20 | O=C1NC(=O)N(Cc2ccco2)C(=O)/C1=C\c1ccco1 | 111%
21 | Cc1ccc(-n2c(/C=C\c3ccc(F)c(F)c3)nc3ccccc3c2=O)c(C)c1 | 68%
22 | COc1cccc(-n2c(/C=C/c3cccc(C)c3)nc3ccccc3c2=O)c1 | 0% (active)
23 | O=c1c2ccccc2nc(/C=C/c2ccccc2F)n1-c1cccc(O)c1 | 11% (active)
24 | Cc1cc(NC(=O)c2cccn(Cc3cccc(Cl)c3)c2=O)no1 | 72%
25 | COc1cccc(-n2c(/C=C/c3ccccc3O)nc3ccccc3c2=O)c1 | 20%
26 | CCSc1nnc(NC(=O)c2cccn(Cc3ccccc3Cl)c2=O)s1 | 71%
27 | Cc1cccc2sc(NC(=O)c3cccn(Cc4ccccc4)c3=O)nc12 | 78%
28 | COc1ccc(-n2c(/C=C\c3ccccc3F)nc3ccccc3c2=O)c(OC)c1 | 68%
29 | Cc1cccc(Cn2cccc(C(=O)Nc3nnc(C)s3)c2=O)c1 | 71%
30 | Nc1c(C(=O)Nc2ccc(OC(F)(F)F)cc2)sc2nc3c(cc12)N1CCC3CC1 | 167%
31 | CCCOc1ccc(CCN)cc1Cl | 107%
